Test results as given in publication PMC7862700, “An all-to-all approach to the identification of sequence-specific readers for epigenetic DNA modifications on cytosine”.

Legend:
Experiment in all cases: DAPPL (digital affinity profiling via proximity ligation, sequencing); 10 mM Tris-HCl pH 7.5, 50 mM NaCl, 1 mM DTT, 4% glycerol, room temperature, 30 min; GST-TFs on glutathione beads, 16-mer random dsDNA library, 0.1% formaldehyde crosslink after washing; high values mean tight binding
Conditions in all cases: protein: recombinant; tags: N-terminal GST; dsDNA, one strand shown
[1] = target: T1, FLI1 (Homo sapiens, UniProt Q01543 1-452)
T1 sequence: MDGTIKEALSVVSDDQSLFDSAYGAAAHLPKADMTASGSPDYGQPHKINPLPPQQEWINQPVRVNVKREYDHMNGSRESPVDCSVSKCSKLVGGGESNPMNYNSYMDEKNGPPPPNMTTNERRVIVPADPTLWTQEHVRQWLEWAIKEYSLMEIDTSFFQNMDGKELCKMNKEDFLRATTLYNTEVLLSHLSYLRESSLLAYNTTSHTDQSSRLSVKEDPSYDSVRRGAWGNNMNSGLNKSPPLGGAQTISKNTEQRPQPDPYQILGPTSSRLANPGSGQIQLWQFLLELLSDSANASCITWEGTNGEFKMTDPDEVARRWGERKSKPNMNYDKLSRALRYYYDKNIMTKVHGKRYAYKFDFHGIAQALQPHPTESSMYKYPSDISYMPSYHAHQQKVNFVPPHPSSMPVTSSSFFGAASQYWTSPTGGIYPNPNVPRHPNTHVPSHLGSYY
Method in brief: (§1)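 Pools were built from human transcription factors expressed in yeast as GST fusions, captured on glutathione beads and DNA-barcoded, along with a tag-only sample. Incubation with 200 nmole of a 16-mer random double-stranded DNA library lasted 30 min at room temperature in Tris/NaCl/DTT/glycerol buffer, and was followed by washing, 0.1% formaldehyde crosslinking, proximity ligation, PCR amplification and Illumina NextSeq500 sequencing. Binding signal is the quotient of each hexamer's read frequency for a factor and its frequency for the tag-only sample.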

[2] = target: T2, ELK1 (Homo sapiens, UniProt P19419 1-428)
T2 sequence: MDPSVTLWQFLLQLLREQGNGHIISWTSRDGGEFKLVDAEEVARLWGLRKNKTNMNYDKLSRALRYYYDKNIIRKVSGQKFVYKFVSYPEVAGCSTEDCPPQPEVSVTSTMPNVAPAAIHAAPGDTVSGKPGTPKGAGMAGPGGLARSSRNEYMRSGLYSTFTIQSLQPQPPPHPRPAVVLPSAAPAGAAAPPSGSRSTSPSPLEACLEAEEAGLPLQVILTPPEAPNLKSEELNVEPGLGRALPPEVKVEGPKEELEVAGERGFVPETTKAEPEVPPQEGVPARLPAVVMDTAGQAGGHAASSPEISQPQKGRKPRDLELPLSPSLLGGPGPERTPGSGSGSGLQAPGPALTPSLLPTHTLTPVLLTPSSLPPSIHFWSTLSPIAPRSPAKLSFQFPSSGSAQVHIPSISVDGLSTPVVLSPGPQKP
Method in brief: as §1

[3] = target: T3, ERG (Homo sapiens, UniProt P11308 1-479)
T3 sequence: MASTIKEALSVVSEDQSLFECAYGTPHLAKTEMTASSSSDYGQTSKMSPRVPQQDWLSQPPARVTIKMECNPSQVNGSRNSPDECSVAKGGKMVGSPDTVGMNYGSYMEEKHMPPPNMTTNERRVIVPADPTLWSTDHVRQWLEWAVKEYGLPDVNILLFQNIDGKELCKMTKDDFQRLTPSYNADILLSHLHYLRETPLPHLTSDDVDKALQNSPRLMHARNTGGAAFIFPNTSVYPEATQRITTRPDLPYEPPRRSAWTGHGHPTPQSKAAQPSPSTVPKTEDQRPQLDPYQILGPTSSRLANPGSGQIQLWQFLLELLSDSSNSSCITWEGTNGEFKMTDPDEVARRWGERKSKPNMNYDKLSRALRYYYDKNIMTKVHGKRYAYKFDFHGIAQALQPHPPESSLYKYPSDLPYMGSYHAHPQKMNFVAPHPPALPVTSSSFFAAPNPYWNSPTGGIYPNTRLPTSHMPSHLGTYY
Method in brief: as §1

[4] = target: ELF1 (Homo sapiens, UniProt P32519 1-619)
Chain of ELF1 (P32519 whole entry): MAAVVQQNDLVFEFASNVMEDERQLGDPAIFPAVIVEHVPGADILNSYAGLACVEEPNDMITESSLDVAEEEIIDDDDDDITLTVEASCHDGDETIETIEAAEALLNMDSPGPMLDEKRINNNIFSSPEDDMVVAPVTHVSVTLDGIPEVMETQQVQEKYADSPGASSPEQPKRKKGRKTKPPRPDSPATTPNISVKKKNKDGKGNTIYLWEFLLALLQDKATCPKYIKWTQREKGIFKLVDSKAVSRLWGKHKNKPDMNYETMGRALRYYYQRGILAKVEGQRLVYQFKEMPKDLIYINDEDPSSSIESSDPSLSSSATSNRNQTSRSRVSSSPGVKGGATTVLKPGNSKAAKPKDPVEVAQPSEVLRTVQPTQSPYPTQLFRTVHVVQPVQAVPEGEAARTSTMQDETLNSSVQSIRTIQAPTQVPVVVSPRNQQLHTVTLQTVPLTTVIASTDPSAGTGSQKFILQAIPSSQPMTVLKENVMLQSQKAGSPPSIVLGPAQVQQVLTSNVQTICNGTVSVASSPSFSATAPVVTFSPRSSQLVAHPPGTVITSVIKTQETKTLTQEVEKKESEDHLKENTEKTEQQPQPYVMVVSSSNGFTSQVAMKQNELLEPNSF
Method in brief: as §1

[5] = target: T4, EHF (Homo sapiens, UniProt Q9NZC4 1-300)
T4 sequence: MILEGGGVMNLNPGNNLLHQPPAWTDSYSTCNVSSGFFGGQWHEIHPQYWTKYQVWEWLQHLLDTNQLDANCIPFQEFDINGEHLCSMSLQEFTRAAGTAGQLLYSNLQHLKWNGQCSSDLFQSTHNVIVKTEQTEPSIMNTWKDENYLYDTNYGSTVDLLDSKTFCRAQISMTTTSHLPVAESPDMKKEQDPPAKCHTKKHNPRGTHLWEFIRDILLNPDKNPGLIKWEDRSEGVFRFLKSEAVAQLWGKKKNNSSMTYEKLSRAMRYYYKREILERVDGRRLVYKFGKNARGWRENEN
Method in brief: as §1

[6] = target: SPIB (Homo sapiens, UniProt Q01892 1-262)
Chain of SPIB (Q01892 whole entry): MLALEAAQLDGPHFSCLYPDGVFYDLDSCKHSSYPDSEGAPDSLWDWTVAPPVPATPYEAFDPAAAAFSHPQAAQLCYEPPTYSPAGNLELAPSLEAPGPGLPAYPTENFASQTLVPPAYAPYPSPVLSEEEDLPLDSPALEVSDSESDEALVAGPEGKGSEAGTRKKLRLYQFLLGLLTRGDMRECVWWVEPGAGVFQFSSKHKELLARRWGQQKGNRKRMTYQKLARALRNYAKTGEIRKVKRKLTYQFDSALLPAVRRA
Method in brief: as §1

[7] = target: T5, FEV (Homo sapiens, UniProt Q99581 1-238)
T5 sequence: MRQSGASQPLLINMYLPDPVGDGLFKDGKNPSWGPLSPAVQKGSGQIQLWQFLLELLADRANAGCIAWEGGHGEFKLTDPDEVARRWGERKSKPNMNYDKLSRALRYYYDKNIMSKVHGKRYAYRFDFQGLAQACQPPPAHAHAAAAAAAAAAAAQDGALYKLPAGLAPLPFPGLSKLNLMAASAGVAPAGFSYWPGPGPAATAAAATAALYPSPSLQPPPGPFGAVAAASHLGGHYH
Method in brief: as §1

[8] = target: ETV5 (Homo sapiens, UniProt P41161 1-510)
Chain of ETV5 (P41161 whole entry): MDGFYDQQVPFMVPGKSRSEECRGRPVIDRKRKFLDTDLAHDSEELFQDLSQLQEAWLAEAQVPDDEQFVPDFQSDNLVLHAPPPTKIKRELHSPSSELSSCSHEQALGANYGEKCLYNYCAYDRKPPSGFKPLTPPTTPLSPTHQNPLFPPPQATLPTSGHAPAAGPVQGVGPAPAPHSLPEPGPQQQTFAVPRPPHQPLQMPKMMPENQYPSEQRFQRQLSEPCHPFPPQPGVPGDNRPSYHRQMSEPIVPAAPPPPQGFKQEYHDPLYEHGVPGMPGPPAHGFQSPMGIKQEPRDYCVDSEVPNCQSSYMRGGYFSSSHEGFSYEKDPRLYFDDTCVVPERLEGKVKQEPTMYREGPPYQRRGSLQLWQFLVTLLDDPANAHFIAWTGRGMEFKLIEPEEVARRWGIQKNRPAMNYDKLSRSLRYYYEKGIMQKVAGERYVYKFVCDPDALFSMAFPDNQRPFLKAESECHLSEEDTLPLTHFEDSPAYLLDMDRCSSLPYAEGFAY
Method in brief: as §1

[9] = target: ELF4 (Homo sapiens, UniProt Q99607 1-663)
Chain of ELF4 (Q99607 whole entry): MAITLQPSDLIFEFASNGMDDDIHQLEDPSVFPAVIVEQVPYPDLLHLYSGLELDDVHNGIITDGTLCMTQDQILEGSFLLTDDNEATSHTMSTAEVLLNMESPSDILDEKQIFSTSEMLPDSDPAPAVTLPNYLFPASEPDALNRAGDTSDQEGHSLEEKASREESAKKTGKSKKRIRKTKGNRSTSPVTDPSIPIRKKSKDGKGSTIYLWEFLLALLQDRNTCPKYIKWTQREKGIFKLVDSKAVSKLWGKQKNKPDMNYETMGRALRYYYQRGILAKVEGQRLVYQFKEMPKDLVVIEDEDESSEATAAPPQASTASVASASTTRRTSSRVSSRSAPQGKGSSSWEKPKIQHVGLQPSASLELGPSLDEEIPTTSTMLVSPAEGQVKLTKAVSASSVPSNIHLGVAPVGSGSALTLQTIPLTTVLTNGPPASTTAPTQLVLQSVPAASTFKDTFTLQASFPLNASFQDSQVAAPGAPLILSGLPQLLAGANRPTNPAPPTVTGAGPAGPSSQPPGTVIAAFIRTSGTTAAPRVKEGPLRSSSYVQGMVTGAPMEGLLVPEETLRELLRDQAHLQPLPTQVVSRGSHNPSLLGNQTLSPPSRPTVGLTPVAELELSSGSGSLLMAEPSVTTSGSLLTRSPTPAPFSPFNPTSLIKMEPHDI
Method in brief: as §1

[10] = target: T6, ELF3 (Homo sapiens, UniProt P78545 1-371)
T6 sequence: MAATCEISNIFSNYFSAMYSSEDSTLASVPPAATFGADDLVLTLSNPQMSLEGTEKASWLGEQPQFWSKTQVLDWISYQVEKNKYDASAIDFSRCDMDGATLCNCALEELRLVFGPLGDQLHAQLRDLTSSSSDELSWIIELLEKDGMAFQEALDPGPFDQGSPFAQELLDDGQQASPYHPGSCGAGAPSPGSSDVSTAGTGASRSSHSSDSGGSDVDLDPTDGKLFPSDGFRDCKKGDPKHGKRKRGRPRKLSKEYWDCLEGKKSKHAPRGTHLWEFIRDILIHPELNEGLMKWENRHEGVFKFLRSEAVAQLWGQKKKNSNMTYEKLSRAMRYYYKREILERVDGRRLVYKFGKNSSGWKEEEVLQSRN
Method in brief: as §1

[11] = target: ETV1 (Homo sapiens, UniProt P50549 1-477)
Chain of ETV1 (P50549 whole entry): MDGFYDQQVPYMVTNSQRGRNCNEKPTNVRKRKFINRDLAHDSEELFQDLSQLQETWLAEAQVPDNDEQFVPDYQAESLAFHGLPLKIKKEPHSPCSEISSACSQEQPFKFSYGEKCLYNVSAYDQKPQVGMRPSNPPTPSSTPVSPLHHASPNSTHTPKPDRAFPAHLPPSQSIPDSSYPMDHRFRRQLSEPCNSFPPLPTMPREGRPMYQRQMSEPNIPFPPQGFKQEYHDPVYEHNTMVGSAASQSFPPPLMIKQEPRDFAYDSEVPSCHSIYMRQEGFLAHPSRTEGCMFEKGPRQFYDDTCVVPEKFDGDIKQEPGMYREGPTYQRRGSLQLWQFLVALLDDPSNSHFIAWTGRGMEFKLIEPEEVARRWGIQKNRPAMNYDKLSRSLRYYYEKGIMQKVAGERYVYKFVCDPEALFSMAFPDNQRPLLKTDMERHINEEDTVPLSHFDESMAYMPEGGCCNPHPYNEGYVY
Method in brief: as §1

[12] = target: T7, ETS2 (Homo sapiens, UniProt P15036 1-469)
T7 sequence: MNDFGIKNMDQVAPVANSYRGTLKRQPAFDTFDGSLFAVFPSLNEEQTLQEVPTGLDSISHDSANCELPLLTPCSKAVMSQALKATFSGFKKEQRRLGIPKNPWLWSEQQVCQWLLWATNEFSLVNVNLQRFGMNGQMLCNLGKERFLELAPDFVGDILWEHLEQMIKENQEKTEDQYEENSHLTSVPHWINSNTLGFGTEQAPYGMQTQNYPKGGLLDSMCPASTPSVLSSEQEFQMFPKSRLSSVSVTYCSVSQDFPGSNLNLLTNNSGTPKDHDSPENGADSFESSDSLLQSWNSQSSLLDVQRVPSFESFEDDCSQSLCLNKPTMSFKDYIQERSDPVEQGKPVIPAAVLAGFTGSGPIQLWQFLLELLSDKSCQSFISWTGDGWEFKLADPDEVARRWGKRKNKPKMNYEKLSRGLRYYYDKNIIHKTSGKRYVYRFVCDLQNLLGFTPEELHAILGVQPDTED
Method in brief: as §1

[13] = target: T8, ETV3 (Homo sapiens, UniProt P41162-2 1-143)
T8 sequence: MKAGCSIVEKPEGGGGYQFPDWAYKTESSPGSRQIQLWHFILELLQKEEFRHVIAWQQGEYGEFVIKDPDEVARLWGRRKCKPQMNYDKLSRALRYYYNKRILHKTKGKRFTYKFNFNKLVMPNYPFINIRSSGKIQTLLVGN
Method in brief: as §1

[14] = target: ETV6 (Homo sapiens, UniProt P41212 1-452)
Chain of ETV6 (P41212 whole entry): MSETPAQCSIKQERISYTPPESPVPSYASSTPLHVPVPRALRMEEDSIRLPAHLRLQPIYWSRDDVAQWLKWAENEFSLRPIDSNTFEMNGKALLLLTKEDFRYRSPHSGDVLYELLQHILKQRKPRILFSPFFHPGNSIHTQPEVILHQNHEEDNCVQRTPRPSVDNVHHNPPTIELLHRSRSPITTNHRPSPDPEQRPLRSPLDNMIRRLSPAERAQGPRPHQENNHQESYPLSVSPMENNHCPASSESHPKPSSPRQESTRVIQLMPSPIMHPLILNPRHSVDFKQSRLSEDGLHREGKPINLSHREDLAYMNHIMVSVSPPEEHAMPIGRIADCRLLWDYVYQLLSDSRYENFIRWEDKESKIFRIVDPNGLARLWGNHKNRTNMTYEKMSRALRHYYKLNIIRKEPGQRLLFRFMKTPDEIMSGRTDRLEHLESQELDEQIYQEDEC
Method in brief: as §1

TGCCGG
binding signal [1]: 1.11 fold enrichment (6-mer frequency, TF over GST control) | binding signal [2]: 1.09 fold enrichment (6-mer frequency, TF over GST control) | binding signal [3]: 1.13 fold enrichment (6-mer frequency, TF over GST control) | binding signal [4]: 1.02 fold enrichment (6-mer frequency, TF over GST control) | binding signal [5]: 1.03 fold enrichment (6-mer frequency, TF over GST control) | binding signal [6]: 1.02 fold enrichment (6-mer frequency, TF over GST control) | binding signal [7]: 1.26 fold enrichment (6-mer frequency, TF over GST control) | binding signal [8]: 1.04 fold enrichment (6-mer frequency, TF over GST control) | binding signal [9]: 1.04 fold enrichment (6-mer frequency, TF over GST control) | binding signal [10]: 1.11 fold enrichment (6-mer frequency, TF over GST control) | binding signal [11]: 1.11 fold enrichment (6-mer frequency, TF over GST control) | binding signal [12]: 1 fold enrichment (6-mer frequency, TF over GST control) | binding signal [13]: 1.21 fold enrichment (6-mer frequency, TF over GST control) | binding signal [14]: 1.13 fold enrichment (6-mer frequency, TF over GST control)
